In PubChem BioAssay (NCI):
Compounds without any hit were thinned out: in the full panel of roughly 83,000, 20% have a hit.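 Single-dose data. Exposure time 48 hours. Values below 10 considered active.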 Active and inactive are the calls of the source.

test system: SK-MEL-2 melanoma; experiment: NCI-60 one-dose screen, 48 h (100 = growth as untreated, 0 = no growth, -100 = all killed); details: 10 µM unless noted

SMILES | growth
COc1ccc(C(=O)c2cc(OC)c(OC)c(OC)c2)cc1/C=C/C(=O)c1ccc(OC)c(OC)c1 | 20.9% (inactive)
COc1c(NC[C@H]2OC(O)[C@H](O)[C@@H](O)[C@@H]2O)c(=O)c1=O (stereo partly specified) | 121% (inactive)
COc1cccc(/C=C/c2c(C(=O)O)cccc2[N+](=O)[O-])c1OC | 102% (inactive)
COc1ccc(OC)c(C(=O)c2oc3ccc(Br)cc3c2N)c1 | -9.79% (active)
Nc1c(C(=O)Nc2ccccc2)sc2nc3c(cc12)CN(Cc1ccccc1)CC3 | 103% (inactive)
CN=S(=O)(NC(=O)c1ccc(Cl)cc1Cl)c1ccc(Br)s1 (stereo unspecified) | 108% (inactive)
CC(C)C[C@H](NC(=O)[C@H](Cc1ccccc1)n1ccc(N2CCCCC2)cc1=O)B(O)O | 2.84% (active)
COc1ccc(-c2cn[nH]c2-c2cc(OC)c3c(c2)OCO3)cc1 | -9.32% (active)
COc1ccccc1CNCCCN1C(=O)c2ccc3c4c(ccc(c24)C1=O)C(=O)N(CCCNCCCCNCCCCN)C3=O | -55.8% (active)
Nc1c(C(=O)c2ccc(F)cc2)sc2nc3c(cc12)CCCC3 | 67.7% (inactive)
COc1cccc(C2CC(=O)Nc3c2c(C)nn3-c2nc3ccccc3[nH]2)c1OC (stereo unspecified) | 72.7% (inactive)
COc1ccc(NC(=O)CSc2nc3ccc(Cl)cc3c(=O)n2-c2ccccc2C(F)(F)F)c(OC)c1OC | 53.3% (inactive)
Cc1cc(C)c(NC(=O)c2sc3nc4c(cc3c2N)CN(Cc2ccccc2)CC4)c(C)c1 | 24% (inactive)
CC(C)[C@H](CO)Nc1nc(Nc2ccc(C(=O)NCCNS(=O)(=O)c3cccc4c(N(C)C)cccc34)c(Cl)c2)c2ncn(C(C)C)c2n1 | -16.1% (active)
COc1ccc(C(=O)c2cc(OC)c(OC)c(OC)c2)cc1/C=C/C(=O)c1ccc2c(c1)OCO2 | 22.2% (inactive)
Cc1ccc(Oc2nc3ccccc3cc2-c2nnc(Cn3c(COc4ccccc4)nc4ccccc43)o2)cc1 | 89.8% (inactive)
Nc1c(C(=O)Nc2ccccc2)sc2nc3c(cc12)CCCCC3 | 12.6% (inactive)
CC(C)C[C@H](NC(=O)Cn1ccc(NCc2ccccc2)cc1=O)B(O)O | -6.74% (active)

SMILES | growth
CC(C)(C)c1ccc(S(=O)(=O)Oc2ccc3c4c(c(=O)oc3c2)CCCCC4)cc1 | 45% (inactive)
COc1cc(-c2nc(-c3nc4ccccc4[nH]3)cc3c2[nH]c2ccccc23)cc(OC)c1OC | 23.9% (inactive)
O=C(Nc1ccc(OCc2nnc(-c3ccc(Cl)cc3)o2)c(F)c1)Nc1ccc(Cl)c(Cl)c1 | 81.5% (inactive)
COc1ccc(/C=C/C(=O)c2ccc(B(O)O)cc2)cc1O | 92.2% (inactive)
COc1ccc(/C=C/C(=O)c2cc(OC)c(OC)c(OC)c2)cc1OCc1cn(Cc2ccc(F)cc2)nn1 | 90% (inactive)
CC(C)(C)OC(=O)N[C@@H](Cc1ccccc1)C(=O)N(Cc1ccccc1)C1(C(=O)NCc2ccccc2)CCN(Cc2ccccc2)CC1 | 55.9% (inactive)
COC(=O)c1cc(-c2cccs2)c(C#N)c(N)c1C#N | 112% (inactive)
CCN(CC)P(=O)(N(CC)CC)N(CCCSC/C=C(\C)CC/C=C(\C)CCC=C(C)C)CCCN1CCN(C)CC1 | 118% (inactive)
O=C(O)c1cccc([N+](=O)[O-])c1/C=C/c1ccccc1 | 106% (inactive)
Cc1ccc(C(=O)c2sc3nc4c(cc3c2N)CCCC4)c(C)c1 | -13.7% (active)
COc1cc(/C=C\c2cc(OC)c(OC)c(OC)c2)cc(N/C=C\C(=O)c2c[nH]c3ccccc23)c1OC | 46.7% (inactive)
COc1cc(C(=O)/C=C/c2cc(C(=O)c3cc(OC)c(OC)c(OC)c3)ccc2OC)ccc1N | -38.6% (active)
CC(C)C[C@H](NC(=O)[C@@H](Cc1ccccc1)n1ccc(Nc2ccccc2)cc1=O)B(O)O | -14.9% (active)
COc1ccc(Cn2c(SC)nc(=O)n(Cc3ccc(Cl)cc3)c2=O)cc1 | 102% (inactive)
COc1ccc(Cn2cc(COc3cc(/C=C/C(=O)c4cc(OC)c(OC)c(OC)c4)ccc3OC)nn2)cc1 | 87.1% (inactive)
O=c1oc2cc(OS(=O)(=O)c3ccccc3)c(Cl)cc2c2c1CCCCCC2 | 106% (inactive)
COc1ccc(-c2nc(-c3nc4ccc(F)cc4[nH]3)cc3c2[nH]c2ccccc23)cc1 | 29.4% (inactive)
COc1ccc(C2CC(=O)Nc3c2c(C)nn3-c2nc3ccccc3[nH]2)cc1OC (stereo unspecified) | 77.8% (inactive)
